Data on 25 compounds can be found in PubChem BioAssay (NCI).

Structures are written as SMILES. Where “and” joins values, the source holds several entries; their conditions need not be identical. Equal values may be shown once. The panel holds about 83,000 compounds, 20% with a hit somewhere; the sample as a whole holds those more often.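 48-hour exposure, single concentration, 96-well plates; percent growth endpoint where 0 means no net growth. Active: below 10.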 A number with no mark means an inactive call. Calls of active or inactive are those of the source.

For the test, the system named is HL-60(TB) leukemia. Kind of test: NCI-60 one-dose screen, 48 h (100 = growth as untreated, 0 = no growth, -100 = all killed). As to conditions: 10 µM unless noted.
As for `OC1CC2c3ccccc3C1c1ccccc12` (stereo not given), the growth was 109%.
Regarding `O=C(Nc1nc2ccc(F)cc2s1)c1cc(-c2ccc(F)cc2)n2nc(-c3ccccc3)cc2n1`, the growth is 92.9%.
Next, `CC(CCc1ccc(Cl)c(Cl)c1)NCc1ccc(C(C)(C)C)cc1` (stereo not given): 46.2%; `CN(C)CCC(=O)c1ccc(Cl)cc1`: 113% and 110%; `O=C(Nc1ccc(-n2cc(-c3ccncc3)c(-c3ccc(O)c(Cl)c3)n2)cc1)Nc1ccc(Cl)c(C(F)(F)F)c1`: -4.77% (active).
Next, `COc1cc(-c2cc(-c3ccc(N(C)C)cc3)nc(N3CCC(O)CC3)c2C#N)cc(OC)c1OC`: -23.6% (active); `COc1cccc(CNc2ccc3ncnc(Nc4ccc(F)c(Cl)c4)c3c2)c1`: 93.6%.
With `COC(=O)c1n[nH]c2ccc3nc(-c4cn[nH]c4C(F)(F)F)c4c(c3c12)CCCC4` the figure was 70%.
Turning to `C=C(C)[C@@H]1CC[C@]2(CN)CC[C@]3(C)[C@H](CC[C@@H]4[C@@]5(C)CCC(N)[C@@](C)(CO)[C@@H]5CC[C@]43C)[C@@H]12` (stereo not given in full), the growth is -66.1% (active).
As for `COc1ccc(/C=N/NC(=O)Cn2c(Cc3cccc4ccccc34)nc3ccccc32)cc1`, the growth is 93.2%.
Regarding `C=CC[N+]1(CCO)CCN=C1CCCCCCCCCCCCC` (stereo not given), the growth was -31.8% (active).
Next, `Cc1ccc(Cl)cc1NC(=O)N(C)CCO`: 92%.
For the compound `CCNC(=O)Nc1ccc(-c2nc3c(c(N4CCOC[C@@H]4C)n2)CCN(C2COC2)C3)cc1`, the growth was 82.6% and 44.4%.
Next, `O=C(Nc1ccc(Cl)c(Cl)c1)Nc1ccc(Cl)c([N+](=O)[O-])c1`: -39.9% (active).
As to `COc1ccc(C(CC(=O)c2ccc3c(c2)OCO3)C(=O)O)cc1OC` (stereo not given), the growth is 101% and 99.7%.
As for `O=C(NC1CCN(Cc2ccccc2)CC1)c1cc2nc(-c3ccc(Cl)s3)cc(C(F)(F)F)n2n1`, the growth was 58.6%.
With `CCCCCCCCCC(=O)Oc1ccc(/C(=C(/C)c2ccccc2)c2ccc(OCCN3CCCC3)cc2)cc1` the figure was -30.4% (active); with `CCN1CCN(CCNc2nccc(-c3c(-c4cccc(O)c4)nc4sccn34)n2)S1(=O)=O`, 64% and 91.9%; with `CCCCC1CCCCN1C(=O)OCC` (stereo not given), 128%.
As to `NC(=O)CN1C(=O)c2ccccc2C1=O`, the growth was 96.6%.
With `CC(=O)c1c(O)c(C)c(O)c2c1OC1=CC(=O)/C(=C(/C)N)C(=O)C12C` (stereo not given) the figure was 84.4%; with `COc1ccccc1NC(=O)N=Nc1c(O)[nH]c2ccccc12`, 93.8%.
With `COc1cccc(-n2cc(-c3nc(Nc4cc(C)[nH]n4)c4ccccc4n3)nn2)c1` the figure was 48.1%; with `CCc1onc(-c2ccc(OC)cc2)c1-c1ccccc1OCCN(CC)CC`, 82.6%.
For the compound `C=CCSc1nnc(NC(=O)CCl)s1`, the growth is 91.5%.
